PubChem BioAssay
The source made the active and inactive calls. Unless noted, no rule for the calls is given here.

What was measured:
[1] = A549 cell viability effects, profiling panel, calcein-AM fluorescence, 48 h, basal (AID 1162); details: higher = more signal; also: test concentration not given here
[2] = adipocyte viability effects, profiling panel, cell-based, 3T3-L1 adipocytes, calcein-AM fluorescence, 48 h, basal (AID 1163); details: 3T3-L1 adipocytes viability, higher = more signal; also: test concentration not given here
[3] = HepG2 cell viability effects, profiling panel, calcein-AM fluorescence, 48 h, basal (AID 1164); details: higher = more signal; also: test concentration not given here
[4] = MM1S cell viability effects, profiling panel, calcein-AM fluorescence, 48 h, basal (AID 1165); details: higher = more signal;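 also: viability of MM1S multiple myeloma cells under basal unstimulated conditions; test concentration not given here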
[5] = basal RPMI8226 viability, no added stimulus, profiling panel, cell-based, calcein-AM fluorescence, 48 h, PK04 Diversity Set (AID 1166); details: RPMI8226 myeloma viability, higher = more signal;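 also: cells grown under basal conditions without added stimulus; test concentration not given here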
[6] = basal HepG2 mitochondrial membrane potential changes, profiling panel, cell-based, JC-1 fluorescence, 24 h, 100 nL compound (AID 1167); details: higher = more signal; also: test concentration not given here
[7] = basal 3T3-L1 adipocyte mitochondrial potential changes, profiling panel, cell-based, JC-1 fluorescence, 3T3-L1 adipocytes, 24 h, 100 nL compound (AID 1168); details: JC-1 mitochondrial fluorescence, higher = more signal, called active from +8 up or from −8 down; also: test concentration not given here
[8] = basal RPMI8226 mitochondrial membrane potential changes, profiling panel, cell-based, JC-1 fluorescence, 24 h, 100 nL compound (AID 1169); details: RPMI8226 myeloma, JC-1 mitochondrial potential fluorescence, higher = more signal; also: test concentration not given here
[9] = basal MM1S mitochondrial membrane potential changes, profiling panel, cell-based, JC-1 fluorescence, 24 h, 100 nL compound (AID 1170); details: higher = more signal; also: test concentration not given here
[10] = A549 lung cancer cell viability effects, profiling panel, resazurin fluorescence, 24 h, PK04 Diversity Set (AID 1171); details: higher = more signal, called active from +8 up or from −8 down; also: test concentration not given here
[11] = HepG2 liver cancer cell viability effects, profiling panel, resazurin fluorescence, 24 h, PK04 Diversity Set (AID 1172); details: higher = more signal; also: test concentration not given here
[12] = basal S. cerevisiae growth modulation, no modifier, primary screen, OD600, strain BY4716, 24 h, basal condition (AID 1173); details: OD600, 24 h, higher = more signal, called active from +8 up or from −8 down
[13] = MM1S myeloma cell viability, profiling panel, resazurin fluorescence, basal, 24 h, PK04 Diversity Set (AID 1174); details: higher = more signal, called active from +8 up or from −8 down;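 also: MM1S multiple myeloma cell line; test concentration not given here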
[14] = biological target: Dihydroorotate dehydrogenase (quinone), mitochondrial (Plasmodium falciparum (isolate 3D7)) (UniProt Q08210); experiment: PfDHODH enzyme inhibitors, primary screen, biochemical, C-terminal His tag, absorbance 600 nm (AID 1175); details: DCIP absorbance 600 nm, higher = more signal, called active from +8 up or from −8 down;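 also: recombinant parasite enzyme with a five histidine tag at its C terminus; test concentration not given here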
[15] = P. aeruginosa biofilm formation inhibitors, primary screen, strain PAO1, LB-PBS medium, absorbance 600 nm (AID 1176); also: test concentration not given here; details: P. aeruginosa PAO1 growth/biofilm, A600, 12 h; higher = more signal
[16] = S. cerevisiae RM11-1a growth modifiers, primary screen, strain RM11-1a, OD600, basal, 24 h (AID 1177); details: OD600, 24 h, higher = more signal, called active from +8 up or from −8 down;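 also: cultures grown under basal conditions with no added stressor; test concentration not given here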
[17] = E. coli acrAB mutant growth effects, primary screen, E. coli filamentation inducers, strain DRC39, OD650, 24 h (AID 1178); details: higher = more signal, called active from +8 up or from −8 down;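 also: growth measured as culture turbidity by optical density at 650 nm; test concentration not given here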
[18] = E. coli acrAB mutant growth effects, primary screen, E. coli filamentation inducers, strain DRC39, OD650, 48 h (AID 1179);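 also: screen aims at cell division blockers that make cells filament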; details: E. coli DRC39 delta-acrAB growth, higher = more signal, called active from +8 up or from −8 down
[19] = RPMI8226 myeloma cell viability, profiling panel, resazurin fluorescence, basal, 24 h, PK04 Diversity Set (AID 1180); details: higher = more signal;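 also: RPMI8826 multiple myeloma cell line at 5000 cells per well; test concentration not given here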
[20] = biological target: E3 ubiquitin-protein ligase XIAP (Homo sapiens) (UniProt P98170); experiment: XIAP binders, primary screen, biophysical, small-molecule microarray, fluorescence 635 nm (AID 1181); details: small-molecule microarray binding, higher = more signal;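 also: score merges 667 nm emission and signal to noise over triplicate slides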
Sequence of E3 ubiquitin-protein ligase XIAP (Homo sapiens) (P98170 whole entry, looked up): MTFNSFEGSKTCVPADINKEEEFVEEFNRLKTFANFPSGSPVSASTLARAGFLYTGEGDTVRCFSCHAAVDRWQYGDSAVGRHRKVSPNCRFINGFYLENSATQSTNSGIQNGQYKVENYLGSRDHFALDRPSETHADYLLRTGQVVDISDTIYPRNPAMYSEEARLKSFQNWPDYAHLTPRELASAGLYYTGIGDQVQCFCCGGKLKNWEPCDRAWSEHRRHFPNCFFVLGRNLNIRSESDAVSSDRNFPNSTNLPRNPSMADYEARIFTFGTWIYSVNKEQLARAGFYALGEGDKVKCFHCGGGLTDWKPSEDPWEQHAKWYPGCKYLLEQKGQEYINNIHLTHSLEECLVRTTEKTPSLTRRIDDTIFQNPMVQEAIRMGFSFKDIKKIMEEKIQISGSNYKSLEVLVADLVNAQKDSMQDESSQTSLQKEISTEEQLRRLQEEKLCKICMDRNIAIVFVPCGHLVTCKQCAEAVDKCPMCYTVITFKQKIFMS

Sequence of Dihydroorotate dehydrogenase (quinone), mitochondrial (Plasmodium falciparum (isolate 3D7)) (Q08210 whole entry, looked up): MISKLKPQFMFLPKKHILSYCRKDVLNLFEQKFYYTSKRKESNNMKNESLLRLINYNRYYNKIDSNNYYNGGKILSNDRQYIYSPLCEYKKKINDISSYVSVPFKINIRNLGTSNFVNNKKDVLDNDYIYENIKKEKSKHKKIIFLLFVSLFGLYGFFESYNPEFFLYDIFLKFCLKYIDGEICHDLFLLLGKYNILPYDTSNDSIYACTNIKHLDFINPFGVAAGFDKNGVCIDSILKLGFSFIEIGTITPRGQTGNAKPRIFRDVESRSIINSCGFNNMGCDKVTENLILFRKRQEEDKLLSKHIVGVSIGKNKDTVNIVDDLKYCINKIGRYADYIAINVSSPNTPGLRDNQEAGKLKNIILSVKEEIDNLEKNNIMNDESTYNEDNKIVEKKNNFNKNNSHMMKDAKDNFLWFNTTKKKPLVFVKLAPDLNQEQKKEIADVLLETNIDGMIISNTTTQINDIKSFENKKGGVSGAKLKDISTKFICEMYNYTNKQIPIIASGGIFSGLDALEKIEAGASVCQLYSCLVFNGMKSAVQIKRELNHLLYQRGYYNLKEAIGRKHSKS

Row | SMILES | z-score [1] | z-score [2] | z-score [3] | z-score [4] | z-score [5] | z-score [6] | z-score [7] | z-score [8] | z-score [9] | z-score [10] | z-score [11] | z-score [12] | z-score [13] | composite z-score [14] | z-score [15] | z-score [16] | z-score [17] | z-score [18] | z-score [19] | composite z-score [20]
1 | NC(=O)[C@H]1[C@@H]2C(=O)O[C@@H](c3ccccc3)[C@@H](c3ccccc3)N2[C@@H](c2ccc(O)cc2)[C@]12C(=O)Nc1ccccc12 | -0.265 | -0.712 | 0.872 | 0.519 | -0.544 | -0.288 | -0.243 (inactive) | -0.309 | -0.371 | -0.189 (inactive) | -0.367 | -0.376 (inactive) | 0.0279 (inactive) | 0.0023 (inactive) | 0.0332 (inactive) | 0.575 (inactive) | -0.145 (inactive) | 0.0129 (inactive) | 0.417 | -0.0559
2 | COC(=O)C1=CC(CCCO)=CC(c2ccc(CN3CCCC3)cc2)N(Cc2cc3c(cc2Br)OCO3)C=C1C(=O)OC (stereo not given) | -0.392 | 0.151 | 0.0308 | 0.0875 | 0.046 | 0.516 | -0.251 (inactive) | 0.144 | -0.0408 | 0.652 (inactive) | 0.3 | 0.0793 (inactive) | -0.119 (inactive) | 0.214 (inactive) | 0.214 (inactive) | 0.73 (inactive) | 0.463 (inactive) | 0.67 (inactive) | -0.0377 | -0.0102
3 | CC(C)CNC(=O)[C@@]1(C)c2ccccc2C(=O)N(Cc2cc(C(F)(F)F)cc(C(F)(F)F)c2)[C@H]1c1ccc(CO)cc1 | 0.18 | -0.698 | 1.2 | -0.236 | 0.208 | 2.16 | 0.103 (inactive) | 0.465 | -0.939 | -0.428 (inactive) | -0.402 | 0.145 (inactive) | -0.47 (inactive) | 0.24 (inactive) | -0.0933 (inactive) | -0.46 (inactive) | 0.162 (inactive) | 0.644 (inactive) | 0.364 | -0.206
4 | CCOC(=O)C1=CC[C@@H](c2ccccc2)N(S(=O)(=O)c2ccc(C)cc2)[C@H]1C=Cc1ccccc1 | -0.959 | -0.443 | -0.599 | -0.149 | -1.44 | 2.91 | -0.489 (inactive) | 0.0754 | -1.42 | 2.28 (inactive) | 1.25 | 1.58 (inactive) | -0.0664 (inactive) | -0.382 (inactive) | 0.987 (inactive) | 0.65 (inactive) | -0.923 (inactive) | -0.706 (inactive) | -1.42 | -0.103
5 | C=CCC(OC(C)=O)[C@@H]1[C@@H](N(Cc2ccc(-c3ccccc3)cc2)C(=O)c2ccc(C)cc2)c2cc(OCCCO)ccc2N1C(=O)Cc1ccc2ccccc2c1 (stereo not given in full) | 1.35 | 0.844 | 0.769 | 0.697 | 0.922 | 3.38 | 0.144 (inactive) | -0.0998 | 1.14 | 0.887 (inactive) | 1.03 | -0.516 (inactive) | 1.38 (inactive) | -1 (inactive) | 0.219 (inactive) | -1.72 (inactive) | 1.64 (inactive) | 1.93 (inactive) | 1.22 | -0.02
6 | CC(C)C[C@@H]1NC(=O)[C@H]2C[C@@H](C(=O)NCCCCCN)[C@@H](c3cccc(OCCO)c3)N2C1=O | 0.779 | 0.57 | 1.3 | 0.64 | -0.0687 | 1.07 | 0.97 (inactive) | -0.336 | -0.16 | 0.11 (inactive) | -0.604 | -0.122 (inactive) | -0.178 (inactive) | -1.36 (inactive) | -0.0491 (inactive) | -2.46 (inactive) | 1.06 (inactive) | 1.61 (inactive) | 0.138 | -0.198
7 | CC(=O)N1CC(C(O)C2C=CC3C(=O)NC(=O)C3N2Nc2ccc(Cl)cc2Cl)c2ccccc21 (stereo not given) | 1.08 | -0.753 | 0.46 | -0.452 | 0.0876 | -1.29 | -0.229 (inactive) | -0.212 | 0.644 | -0.554 (inactive) | -1.59 | -2.62 (inactive) | -0.731 (inactive) | 0.905 (inactive) | 1.28 (inactive) | 1.82 (inactive) | -0.306 (inactive) | -0.547 (inactive) | -0.94 | 0.277
8 | COC(=O)[C@@]1(Cc2ccc(F)cc2)[C@H]2c3cc(C(=O)N4CCCC4)n(CC4CC4)c3C[C@H]2CN1C(=O)c1ccccc1 | -0.393 | 0.498 | -0.713 | -0.691 | -2.11 | 1.62 | -1.07 (inactive) | -0.232 | -0.51 | -0.665 (inactive) | -1.57 | -0.443 (inactive) | -1.65 (inactive) | -0.559 (inactive) | 0.495 (inactive) | 0.056 (inactive) | -0.688 (inactive) | -0.64 (inactive) | -2.11 | 0.705
9 | CCOC(=O)C[C@H]1[C@H](OC(=O)c2ccc(-c3ccccc3)cc2)[C@@H](NC(=O)Cc2ccc(OC)cc2)c2cc(OCCCO)ccc2N1C(=O)Cc1ccc(OC)cc1 | 0.368 | 0.0052 | 0.834 | 0.191 | -0.102 | 2.01 | 0.262 (inactive) | -0.198 | -0.128 | 0.207 (inactive) | -0.0383 | 0.574 (inactive) | 0.796 (inactive) | 0.593 (inactive) | 0.149 (inactive) | 1.78 (inactive) | 1.01 (inactive) | 0.622 (inactive) | 0.643 | -0.0118
